Shown are actives, neighbours in structure and some others; about 19% of the full set was active somewhere.
TDP1 cell noCPT – qHTS for Inhibitors of human tyrosyl-DNA phosphodiesterase 1 (TDP1): qHTS in cells in absence of CPT; Potency, µM (titrated, usually from 46.2 µM), for inactives: top-dose activity change, negative = growth inhibition, actives largely listed as inhibitors; 420,000 tested, 15% active; DT40 Tdp1-/- hTDP1 cells, no CPT, ATP luminescence, 48 h; AID 686978, 2013; further: potency means the concentration at half of the fitted maximal effect; nearly all actives have a fitted effect of over 55% in size
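Camptothecin absent (DMSO only). Human TDP1-complemented DT40 knockout cells, 400 cells/well, 37 °C for minimum 48 hr; ATP measured via CellTiter-Glo, 30 min dark incubation, luminescence.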
DT40 TDP1 CPT – growth inhibition of DT40 Tdp1-/-;hTDP1 cells with camptothecin (screen for TDP1 inhibitors); 420,000 tested, 12% active; chicken DT40 Tdp1-/-;hTDP1 cells + 20 nM CPT, ATP luminescence, 48 h; Potency, µM (doses to about 46.2 µM), without a hit: top-dose activity change, negative = growth inhibition, actives largely listed as inhibitors; further: potency means the concentration at half of the fitted maximal effect; nearly all actives have a fitted effect of over 55% in size
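Chicken DT40 Tdp1-/- cells stably complemented with human TDP1 were seeded at 400 cells/well in medium containing 20 nM camptothecin, exposed to pin-transferred compounds, and grown at 37 °C for at least 48 hr. Viability was read as ATP luminescence.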
HT1080 IDH1KD tx – toxicity to HT-1080 IDH1 knockdown cells (counter line); 360,000 tested, 2% active; Potency, µM (series often up to 46.1 µM), inactives show top-dose activity, negative = toxicity, actives largely listed as cytotoxic; HT-1080 IDH1 knockdown viability, ATP luminescence, 48 h;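 further: potency means the concentration at half of the fitted maximal effect; 0% = DMSO wells and -100% = cell-free medium wells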
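After a 2 h attachment period, IDH1KD HT-1080 cells took pin-transferred compound for 48 h at 37 °C; ATP-based luminescence after 10 min room-temperature reagent incubation reported viability.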
HT1080NT lethal – kills 2HG-producing HT-1080-NT fibrosarcoma cells; HT-1080-NT fibrosarcoma viability, CellTiter-Glo ATP luminescence, 48 h; 360,000 tested, 1.6% active; AID 686970; Potency, µM (doses to about 46.1 µM), for inactives: at the top dose activity, negative = less viability, usual class: cytotoxic;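 further: NT is the 2HG producing partner of a matched IDH1 knockdown line; potency means the concentration at half of the fitted maximal effect; 0% = DMSO-treated cells and -100% = media-only wells without cells; nearly all actives have a fitted effect of over 55% in size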
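Luminescent CellTiter-Glo readout after 48 hours of compound exposure at 37 degrees C defined viability of HT-1080-NT cells. Activity was normalized to DMSO wells and cell-free media wells; concentration-response curves were fitted and assigned curve classes.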
ELG1 repair inh – ELG1-dependent DNA repair inhibition | HEK293T ELG1-luciferase reporter, luminescence, 16 h; DNA damage induced by 5-fluorouridine | Potency, µM (top dose mostly 46.1 µM), without a hit: at the top dose activity change, negative = inhibition, usual class: inhibitors | 330,000 tested, 2.3% active | AID 504467; further: potency means the concentration at half of the fitted maximal effect; nearly all actives have a fitted effect of over 55% in size
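Step one: seed 2,000 cells per well. Step two: pin-transfer compound or DMSO alongside 5-fluorouridine. Step three: incubate 16 hr, 37 °C, 5% CO2. Step four: add ONE-Glo, wait 30 min, read luminescence.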
IL-1B inflam inh – blocks inflammasome-driven IL-1 beta release | THP-1 LPS/ATP IL-1B secretion, AlphaLISA, 16 h; hits give low values | activity change, % at 57.5 µM | 360,000 tested, 4.7% active; in the data active means activity change below about -50%; inconclusive means mostly about -30% to -49%
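Secreted IL-1B measured by AlphaLISA bead assay after 16 h compound exposure of THP-1 cells; compounds (final up to 57.5 uM) added 1 h before LPS (250 ng/mL) and ATP (1.25 mM) stimulation; lower signal means less secretion.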
* hit, by the source's call; ? = inconclusive; . = not tested or not shown; [ ] = another dose, or the depositor's remark. Unless noted, the call rests on the fitted dose curve; in most records, active means well fitted curve in the direction sought with a large enough effect; inconclusive means small, poorly fitted or top-dose-only effect, or another doubt; inactive means no such curve, though single readings can be large; an effect the other way counts as inactive or inconclusive. Unless noted, on the % scale 0 is the no-effect control and ±100 the full control effect.

SMILES | TDP1 cell noCPT | DT40 TDP1 CPT | HT1080 IDH1KD tx | HT1080NT lethal | ELG1 repair inh | IL-1B inflam inh
CCCc1cc(-c2[nH]ncc2-c2ccc3c(c2)OCCCO3)c(O)cc1O | ? | ? | -13.5% | -11.1% | 20.6µM* | 0.1
Cc1oc2cc3oc(=O)c(CCC(=O)NCCC(=O)O)c(C)c3cc2c1C | -14.7% | 8.6% | 4.3% | 0.4% | 9.9% | -11.3
N#Cc1c(Nc2ccccc2Cl)s[nH]c1=O | 5.17µM* | 14.6µM* | 16.4µM* | ? | ? | -59.3*
COc1cc2nc(N3CCCCC3)nc(NC3CC3)c2cc1OC | 15.8µM* | 12.6µM* | -15.6% | -20.7% | . | .
CCCc1nc2ccccc2c(=O)n1/N=C/c1c(C)[nH]n(-c2ccc(C)cc2)c1=O | 11.6µM* | 20.6µM* | 18.4µM* | 16.4µM* | ? | 44.3
CCOC(=O)c1nnn(-c2nonc2N)c1-c1ccc(OCC)cc1 | -27.5% | -4.2% | -9.0%[9.24 µM] | -7.6% | -6.5% | 46.5
COc1ccccc1C(=O)N1CCCC(C)(C(=O)NS(=O)(=O)C2CC2)C1 (stereo not drawn) | 1.64µM* | ? | 21.7% | 9.3% | . | 2.3
Cc1oc(-c2ccc(Cl)cc2)nc1CN1CCCC(C(=O)NCCCN2CCCC2=O)C1 (stereo not drawn) | 8.2µM* | 8.2µM* | -19.8% | -6.7% | ? | -10.1
COc1ccc(-c2nnc(SCc3nnc(-c4ccc(Cl)cc4)o3)n2-c2ccccc2)cc1 | 16.4µM* | 16.4µM* | -23.2% | -11.8% | . | -28.2
Cc1ccc(-c2cnc3n2CCCCC3)cc1 | 25.9µM* | ? | 0.0% | -3.8% | ? | 9.3
COc1ccc(-c2csc(N3CCN(c4cc5c(cc4Cl)nc(-c4ccncc4)n5CCOCCO)CC3)n2)cc1 | ? | 11.6µM* | -1.2% | -1.8% | ? | -2.0
Cc1[nH]n(-c2ccccc2)c(=O)c1C=NCc1ccncc1 | -0.5% | 7.1% | -13.8% | -12.8% | ? | 14.1
COc1ccccc1NC(=O)Cn1cc(C(=O)c2ccco2)c2ccccc21 | -10.1% | -5.2% | -2.0% | 1.6% | ? | -50.0*
COc1cc(C(=O)NCC(c2ccc(N(C)C)cc2)N2CCCC2)cc(OC)c1OC (stereo not drawn) | ? | 18.4µM* | . | . | . | .
COCCCNC(=O)c1cnn(-c2ccccc2Cl)c1C1CCN(C(=O)OC(C)(C)C)CC1 | -28.6% | ? | . | . | . | .
O=C(CCNS(=O)(=O)c1ccc(Br)cc1)NCc1ccco1 | -17.7% | -0.3% | 5.7% | 0.7% | ? | 0.0
CN1CCC(NC(=O)c2cccc(Oc3ccccc3)c2)CC1 | -24.4% | -24.7% | 0.2% | 3.5% | 0.5% | -4.8
O=C(NC1CCCC1)C(c1ccncc1)N(Cc1ccccc1)C(=O)Cc1cccs1 (stereo not drawn) | -21.7% | 0.0% | -25.2% | 3.6% | 14.4% | -6.9
Cc1ccc([C@H]2N[C@]3(CCCN(Cc4ccc(Br)cc4)C3=O)[C@H]3C(=O)N(Cc4ccccc4)C(=O)[C@@H]23)cc1 | 29.1µM* | 20.6µM* | -29.2% | -16.2% | . | -15.0
CCOc1cccc2sc(N(CCN(CC)CC)C(=O)c3ccc(S(=O)(=O)N4CCCC4)cc3)nc12 | ? | ? | -5.9% | -4.6% | -9.5% | -4.9
O=C(CCN1CCOCC1)N1CCc2c([nH]c3ccccc23)C1c1cccc(Cl)c1 (stereo not drawn) | ? | ? | ? | -11.2% | -11.1% | -22.5
O=[N+]([O-])c1ccc(C(O)C[n+]2ccccc2)cc1 (stereo not drawn) | 9.4% | -3.6% | 1.2% | -20.0% | ? | -6.4
Cc1cccc(N2CCN(C(=O)c3ccc(NC4=NC5CS(=O)(=O)CC5S4)cc3)CC2C)c1 (stereo not drawn) | -23.3% | ? | ? | 13.5% | 3.9% | 2.6
COC(=O)c1ccc(/C=C2\SC(=S)N(CCCC(=O)N3CCOCC3)C2=O)cc1 | 6.8% | -2.5% | -5.4% | 0.0% | . | -8.0
COC(=O)c1ccc2nc(-c3ccccc3)c(Cc3ccsc3)n2c1 | ? | 20.6µM* | -27.3% | ? | . | 20.3
SMILES | TDP1 cell noCPT | DT40 TDP1 CPT | HT1080 IDH1KD tx | HT1080NT lethal | ELG1 repair inh | IL-1B inflam inh
COc1cccc(CNC(=O)CCc2c(C)c3ccc(O)c(C)c3oc2=O)c1 | -13.7% | 3.8% | . | . | . | .
Cc1ccccc1CN(CC(=O)Nc1cccc([N+](=O)[O-])c1)S(=O)(=O)c1ccc(Cl)cc1 | ? | ? | -21.9% | ? | ? | ?
O=C(/C=C/c1ccccc1)NC(=S)NNC(=O)Cc1cccs1 | 18.4µM* | ? | ? | ? | 7.5% | 39.0
COc1ccc2nc3oc(C(=O)NC4CCN(Cc5ccccc5)CC4)cc3cc2c1 | 17.8µM* | 17.8µM* | -20.7% | ? | ? | -9.2
CSCC[C@@H](C(=O)NCCCCCCCCCCC(=O)N1CCN(C(=O)OC(C)(C)C)CC1)n1cc(CCO)nn1 | 14.6µM* | 20.6µM* | -0.3% | ? | 18.3µM* | -5.8
Cc1cn2c(=O)cc(COC(=O)COc3ccc(F)cc3)nc2s1 | -15.3% | 3.0% | . | . | . | .
CCOC(=O)C1=C(C)N=c2s/c(=C\c3ccncc3)c(=O)n2C1c1ccc2c(c1)OCO2 (stereo not drawn) | ? | ? | -11.2%[9.24 µM] | ? | ? | -67.0*
Cc1nc2c(c(C)c1CCC(=O)Nc1cccc(C(F)(F)F)c1)c(=O)n(C)c(=O)n2C | 16.4µM* | ? | . | . | . | .
Cc1cccc(C)c1NC(=O)C(c1ccccc1)N1CCC2(CC1)OCCO2 (stereo not drawn) | -17.6% | -9.1% | -2.7% | -2.4% | . | -7.9

Bioassay records: PubChem, National Center for Advancing Translational Sciences (NCATS)
